About 3,300 (8.5%) of roughly 39,000 compounds were called active. What follows is part of a selection rich in actives, with near analogues and random picks from the rest.

For the test, the system named is HepG2. The experiment in a line: cytotoxicity call (relative viability < 0.9). The settings on record: 10 µM.
Consider `Cc1ccc2n[nH]c(CN)c2c1`, for which the cytotoxicity call is “inactive”. To `C[N+](C)(C)C[C@H]1CCC[C@@H]1O` belongs “inactive”; to `O=[N+]([O-])OC1COC2C(O[N+](=O)[O-])COC12` (centres undefined), “inactive”. The entry for `C[C@@H](N)Cc1ccc(O)cc1` is “inactive”; for `C[C@H](CO)N1C[C@H](C)[C@H](CN(C)C(=O)Oc2ccc3ccccc3c2)OCc2cn(nn2)CCCC1=O` it is “inactive”; for `Cc1ccc(OC(=O)N(C)C[C@@H]2OCc3ccccc3-c3c(n(C)c4ccccc34)C(=O)N([C@@H](C)CO)C[C@@H]2C)cc1` it is “inactive”.

Turning to `Clc1nc(N2CCNCC2)c2[nH]cnc2n1`, the cytotoxicity call is “inactive”. Consider `CCCC12CNCC(C)(CNC1)C2=O`, for which the cytotoxicity call was “inactive”. The entry for `C=CCc1ccc(OC)cc1` is “active”; for `CN1C[C@@H]2C[C@H](C(=O)Nc3cccnc3)[C@@H](C1)O2` it is “inactive”; for `CC(=O)N[C@H]1CCSC1=O` it is “inactive”.

As for `Oc1ccc(N2CCNCC2)cc1`, the cytotoxicity call is “inactive”. Take `C[C@H](N)[C@H](O)c1ccc(O)c(O)c1`: the cytotoxicity call was “inactive”.

With `O=C(O)c1ccc(=O)[nH]c1`, the cytotoxicity call is “inactive”. Regarding `CCOCC(=O)N1C[C@H]2CNC[C@H]2C1`, the cytotoxicity call is “inactive”. Consider `CCNC(=O)[C@H]1O[C@@H](n2cnc3c(N)ncnc32)[C@H](O)[C@@H]1O`, for which the cytotoxicity call was “inactive”.

On to `[N-]=[N+]=NCc1ccccc1C[C@]1(C(=O)NCCN2CCOCC2)N=C(c2ccc(OCCCO)cc2)O[C@H]1c1ccccc1N=[N+]=[N-]`, for which the cytotoxicity call was “active”. To `CN1CCN(C(=O)[C@H]2C[C@H]3CN(c4ncccn4)C[C@@H]3N2C)CC1` belongs “inactive”. To `[NH2][Pt]1([NH2])[O]C(=O)C2(CCC2)C(=O)[O]1` belongs “inactive”.

In the case of `C[C@@H]1CC[C@@]2(OC1)O[C@H]1[C@@H](O)[C@H]3[C@H]4CC[C@H]5C[C@H](O[C@@H]6O[C@H](CO)[C@H](O[C@@H]7O[C@H](CO)[C@@H](O)[C@H](O[C@@H]8OC[C@@H](O)[C@H](O)[C@H]8O)[C@H]7O[C@@H]7O[C@H](CO)[C@H](O)[C@H](O[C@@H]8O[C@H](CO)[C@@H](O)[C@H](O)[C@H]8O)[C@H]7O)[C@H](O)[C@H]6O)[C@H](O)C[C@]5(C)[C@@H]4CC[C@]3(C)[C@H]1[C@@H]2C`, the cytotoxicity call was “inactive”.

`COc1ccc(OC)c(C(O)C(C)N)c1.Cl` (centres undefined): the cytotoxicity call is “active”. On to `O=C(O)C=CC(=O)O.c1ccc2nc(N3CCNCC3)ccc2c1`, for which the cytotoxicity call was “active”. To `C[C@@H](N)Cc1c[nH]c2ccc(O)cc12` belongs “inactive”; to `Oc1ccc(Cl)cc1Cc1cc(Cl)ccc1O`, “active”. To `CN1C[C@@H]2CNC[C@@H]2C1=O` belongs “inactive”; to `O=C1C[C@@H](c2ccc(O)cc2)CN1`, “inactive”. The entry for `COS(C)(=O)=O` is “inactive”; for `CC(=O)OCC1=C(C(=O)O)N2C(=O)[C@@H](N)[C@H]2SC1` it is “inactive”. As for `COc1cc(C(=O)O)cc(OC)c1OC`, the cytotoxicity call was “inactive”.

On to `N[C@H]1CCN(c2cccnc2)C1`, for which the cytotoxicity call is “inactive”. The entry for `NC(=O)N1C[C@@H]2C[C@H]1CN2` is “inactive”; for `CC(C)C[C@@H]1C(=O)N2CCC[C@@H]2[C@]2(O)O[C@@](NC(=O)[C@@H]3C=C4c5cccc6[nH]c(Br)c(c56)C[C@@H]4N(C)C3)(C(C)C)C(=O)N12` it is “inactive”. Regarding `COc1cc2c3cc1Oc1c(OC)c(OC)cc4c1C(Cc1cccc(c1)Oc1ccc(c(O)c1)CC3N(C)CC2)N(C)CC4.Cl.Cl` (centres undefined), the cytotoxicity call was “active”.

With `C[C@@H]1CN([C@@H](C)CO)C(=O)CCCn2nncc2CO[C@H]1CN(C)C(=O)Oc1ccc2ccccc2c1`, the cytotoxicity call is “inactive”. To `CN1CCCN(Cc2ccc(CN)cc2)CC1` belongs “inactive”.

In the case of `CC1(C)C(=O)C2OC2C2(C)C1CC(O)C1(C)C2CCC2(C)C(c3ccoc3)OC(=O)C3OC321` (stereo not drawn) [1,2alpha-EPOXYDEACETOXYDIHYDROGEDUNIN ], the cytotoxicity call was “inactive”. In the case of `COC1C(O)C(C)OC(OC2CCC3(C)C4CCC5(C)C(C6=CC(=O)OC6)CCC5(O)C4CCC3(O)C2)C1O` (centres undefined), the cytotoxicity call was “inactive”. To `CC[C@@]1(O)C[C@H](O[C@H]2C[C@H](N(C)C)[C@H](O)[C@H](C)O2)c2c(cc3c(c2O)C(=O)c2c(O)ccc(O)c2C3=O)[C@H]1C(=O)OC` belongs “active”; to `N[C@@H](Cn1oc(=O)[nH]c1=O)C(=O)O`, “inactive”; to `NCC[C@H]1COc2ccccc2O1`, “inactive”. The entry for `CC(N)C(O)c1ccccc1.Cl` (centres undefined) is “inactive”. For the compound `[N-]=[N+]=NCC(=O)Nc1ccon1`, the cytotoxicity call is “inactive”. `CN1CCO[C@H]2CN(c3ncccn3)C[C@@H]21`: the cytotoxicity call was “inactive”. `Cn1cc(N2C[C@@H]3CNC[C@@H]3C2=O)cn1`: the cytotoxicity call is “inactive”. `COc1cc2c(cc1OC)C13CCN4CC5=CCOC6CC(=O)N2C1C6C5CC43` (centres undefined): the cytotoxicity call was “inactive”. The entry for `CN(C)C(=S)SSC(=S)N(C)C` is “active”; for `CN1C[C@H]2CN[C@H]2C1` it is “inactive”. Take `CN1[C@@H]2CC[C@H]1C[C@H](O)C2`: the cytotoxicity call was “inactive”. For `COc1ccc(OC)c(CN)c1`, the cytotoxicity call is “inactive”.

`S=C=NCc1ccccc1`: the cytotoxicity call was “active”. To `NCC[C@H](NC(=O)[C@@H](N)CCCNC(N)=N[N+](=O)[O-])C(N)=O.O=CC(F)(F)F` belongs “inactive”; to `O=C(NC(=O)c1c(F)cccc1F)Nc1ccc(Cl)cc1`, “inactive”; to `CC(=O)OC1CC(OC(C)=O)C2(C)C(CC(OC(C)=O)C3(C)C2CCC2(C)C(c4ccoc4)C(=O)C4OC423)C1(C)C` (centres undefined), “inactive”. As to `Cn1ccnc1C(=O)N[C@H]1CN[C@@H]2CCCO[C@@H]12`, the cytotoxicity call is “inactive”. The entry for `OCCN(CCO)CCO` is “inactive”; for `N#Cc1cnccn1` it is “inactive”; for `CCOC(=O)c1c(CN2CCN(Cc3ccccc3)CC2)n(Cc2ccccc2)c2cc(Br)c(O)cc12` it is “inactive”. Regarding `CC(C)N1CCO[C@H]2CN(C(=O)N(C)C)C[C@@H]21`, the cytotoxicity call is “inactive”. The entry for `OCC(CO)N1CCC2(CCNCC2)CC1` is “inactive”.

For `CC(C)C[C@@H]1NC[C@@H]2CCCN2C1=O`, the cytotoxicity call was “inactive”. To `O=C1NC(=S)NC(=O)C1=Cc1ccccc1` belongs “inactive”; to `Cc1cnc[nH]1`, “inactive”.

`C[C@@]1(O)[C@H](O)[C@@H](CO)O[C@H]1n1ccc2c(N)ncnc21`: the cytotoxicity call was “inactive”.

Turning to `CCN1C[C@]2(COC)CC[C@@H](OC)[C@@]34[C@@H]2[C@@H](OC)[C@@H]([C@@H]13)[C@]1(OC(C)=O)C[C@@H](OC)[C@@]2(O)C[C@H]4[C@@H]1[C@H]2OC(=O)c1ccc(OC)cc1`, the cytotoxicity call was “inactive”.

The values above are taken from the antibiotic and cytotoxicity screens of Wong et al. (2023).
